Reference: PubChem BioAssay (EPA / NIEHS)
The source made the active and inactive calls. The calls were made as follows: active = hit-call score of the fitted dose curve at least 0.9, where 1 is the maximum; inactive = score below 0.9.

Assay: BSK_3C_VCAM1: BioMAP Diversity Plus: 3C Assay for Vascular cell adhesion molecule 1 (VCAM1) Biomarker Activity (AID 2282999)
Conditions: BioMAP 3C HUVEC, VCAM1 ELISA, cytokine-stimulated; actives raise or lower the signal
Outline: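 Human umbilical vein endothelial cells (3C system), biomarker read by ELISA 24 h after dosing; bidirectional fit against DMSO baseline. Cytotoxicity tracked by SRB total-protein staining in parallel cultures at biomarker time.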
In the case of `Clc1ccc(C(c2ccc(Cl)cc2)C(Cl)(Cl)Cl)cc1`, the AC50 is reported as 27.5 µM (active). In the case of `Nc1ccc(Oc2ccc(N)cc2)cc1`, the outcome is reported as “inactive”. For `ClC1=C(Cl)[C@]2(Cl)[C@H]3[C@H]([C@@H]4C=C[C@H]3C4)[C@@]1(Cl)C2(Cl)Cl`, the AC50 was 28.7 µM (active). In the case of `CCCCCOC(=O)c1ccccc1C(=O)OCCCCC`, the AC50 is reported as 20 µM (active). In the case of `CC(C)(C)C(O)(CCc1ccc(Cl)cc1)Cn1cncn1` (stereo unspecified), the outcome is reported as “inactive”. In the case of `OCCOCCO`, the outcome is reported as “inactive”. For `Brc1ccc(Oc2ccccc2)cc1`, the outcome was “inactive”. For `ClC1=C(Cl)C2(Cl)C3C(Cl)C=CC3C1(Cl)C2(Cl)Cl` (stereo unspecified), the AC50 was 30.8 µM (active). In the case of `CCC(C)c1ccc(O)cc1` (stereo unspecified), the outcome is reported as “inactive”. In the case of `c1ccc2c(c1)oc1ccccc12`, the outcome is reported as “inactive”. With `CCC12COCN1COC2` the outcome was “inactive”. For `c1ccc2c(c1)-c1cccc3cccc-2c13`, the outcome was “inactive”. With `Nc1ccc(Cl)cc1N` the AC50 was 4.34 µM (active). For `O=C(Nc1ccccc1)c1ccccc1I`, the outcome was “inactive”. In the case of `CCOC(=O)[C@]1(c2ccccc2)Oc2ccccc2[C@@H]1N`, the outcome is reported as “inactive”. For `CN(C)C(=O)Nc1ccc(Cl)cc1`, the outcome was “inactive”. For `CCCCCCCCOC(=O)c1ccc(C(=O)OCCCCCCCC)c(C(=O)OCCCCCCCC)c1`, the outcome was “inactive”. In the case of `CN(C)c1ccc(C(=O)c2ccc(N(C)C)cc2)cc1`, the outcome is reported as “inactive”. For `Clc1ccc(C(c2ccc(Cl)cc2)C(Cl)Cl)cc1`, the AC50 was 31.4 µM (active). With `Nc1ccc(Cc2ccc(N)cc2)cc1` the outcome was “inactive”. For `Cc1cccc(N)c1N`, the AC50 was 16 µM (active). With `O=P(OCCCl)(OCCCl)OCCCl` the outcome was “inactive”. In the case of `O=Cc1ccco1`, the outcome is reported as “inactive”. With `c1ccc(NNc2ccccc2)cc1` the outcome was “inactive”. With `Oc1ccccc1Cl` the outcome was “inactive”. With `CC(C)COC(=O)c1ccccc1C(=O)OCC(C)C` the AC50 was 26.8 µM (active). With `O=[N+]([O-])c1ccc(Oc2ccc(Cl)cc2Cl)cc1` the outcome was “inactive”. In the case of `N#CC(Br)Br`, the outcome is reported as “inactive”.

Assay: BSK_4H_Eotaxin3: BioMAP Diversity Plus: 4H Assay for Eotaxin 3 Biomarker Activity (AID 2283000);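 as to outcome: CCL26 protein level quantified by ELISA in parallel with SRB cytotoxicity check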
Conditions: primary human endothelial cells (HUVEC); actives raise or lower the signal
Outline: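 Eotaxin-3 (CCL26) levels were measured by ELISA in HUVEC primary cultures 24 h post-dosing. Gain or loss of signal was fitted in both directions, with DMSO serving as baseline and negative control.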
With `Clc1ccc(C(c2ccc(Cl)cc2)C(Cl)(Cl)Cl)cc1` the AC50 was 30.1 µM (active). In the case of `Nc1ccc(Oc2ccc(N)cc2)cc1`, the outcome is reported as “inactive”. For `ClC1=C(Cl)[C@]2(Cl)[C@H]3[C@H]([C@@H]4C=C[C@H]3C4)[C@@]1(Cl)C2(Cl)Cl`, the AC50 was 34.1 µM (active). With `CCCCCOC(=O)c1ccccc1C(=O)OCCCCC` the AC50 was 20 µM (active). With `CC(C)(C)C(O)(CCc1ccc(Cl)cc1)Cn1cncn1` (stereo unspecified) the outcome was “inactive”. With `OCCOCCO` the outcome was “inactive”. With `Brc1ccc(Oc2ccccc2)cc1` the outcome was “inactive”. For `ClC1=C(Cl)C2(Cl)C3C(Cl)C=CC3C1(Cl)C2(Cl)Cl` (stereo unspecified), the AC50 was 29.9 µM (active). For `CCC(C)c1ccc(O)cc1` (stereo unspecified), the outcome was “inactive”. For `c1ccc2c(c1)oc1ccccc12`, the outcome was “inactive”. With `CCC12COCN1COC2` the outcome was “inactive”. With `c1ccc2c(c1)-c1cccc3cccc-2c13` the outcome was “inactive”. For `Nc1ccc(Cl)cc1N`, the AC50 was 2.15 µM (active). With `O=C(Nc1ccccc1)c1ccccc1I` the outcome was “inactive”. In the case of `CCOC(=O)[C@]1(c2ccccc2)Oc2ccccc2[C@@H]1N`, the AC50 is reported as 29.6 µM (active). In the case of `CN(C)C(=O)Nc1ccc(Cl)cc1`, the outcome is reported as “inactive”. In the case of `CCCCCCCCOC(=O)c1ccc(C(=O)OCCCCCCCC)c(C(=O)OCCCCCCCC)c1`, the outcome is reported as “inactive”. With `CN(C)c1ccc(C(=O)c2ccc(N(C)C)cc2)cc1` the outcome was “inactive”. For `Clc1ccc(C(c2ccc(Cl)cc2)C(Cl)Cl)cc1`, the AC50 was 28.7 µM (active). In the case of `Nc1ccc(Cc2ccc(N)cc2)cc1`, the outcome is reported as “inactive”. With `Cc1cccc(N)c1N` the outcome was “inactive”. In the case of `O=P(OCCCl)(OCCCl)OCCCl`, the outcome is reported as “inactive”. With `O=Cc1ccco1` the outcome was “inactive”. With `c1ccc(NNc2ccccc2)cc1` the outcome was “inactive”. With `Oc1ccccc1Cl` the outcome was “inactive”. With `CC(C)COC(=O)c1ccccc1C(=O)OCC(C)C` the outcome was “inactive”. In the case of `O=[N+]([O-])c1ccc(Oc2ccc(Cl)cc2Cl)cc1`, the AC50 is reported as 33.6 µM (active). With `N#CC(Br)Br` the outcome was “inactive”.
